High-throughput results as filed in PubChem BioAssay.
Rows were chosen to be rich in hits. Some 4.7% of all compounds tested hit in one or more screens of this group.
Pemphigus Ab inh: inhibitors of pemphigus antibody binding to DSG3, primary screen, biochemical, bead-based, flow cytometry, scFv-GFP; DSG3-coupled beads, scFv-anti-DSG3-GFP binding; stronger effect = lower value; Desmoglein-3 (Homo sapiens), P32926; 310,000 compounds, 0.48% hits; AID 588358, 2011; binding (percent of control), % at 10 µM;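 active = binding more than 3 SD below its plate's average and above zero; inconclusive = below that plate limit but binding exactly zero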
MPTP inh: mitochondrial permeability transition pore inhibitors, primary screen, biochemical, isolated mouse mitochondria, absorbance. Ca2+ swelling absorbance, 30 min. inhibition, % at 10 µM. 360,000 compounds, 1.4% hits;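 active = inhibition of 50% or more, scaled per plate between neutral and stimulator controls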
rCAG binder: binders of r(CAG) RNA repeats, primary screen, biochemical, fluorescence. AID 651821, 2012. 370,000 compounds, 1.3% hits. r(CAG) RNA repeat, TO-PRO-1 dye displacement fluorescence. inhibition, % at 3 µM;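 active = inhibition above the plate cutoff, the mean of all test compounds on that plate plus 3 SD, cut at about 35% in these data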;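 also: higher means more dye released from RNA so lower well fluorescence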
proKLK7 act: proKLK7 zymogen activators, primary screen, biochemical, fluorescence intensity | AID 652039, 2013 | activation, % at 7 µM | 370,000 compounds, 0.9% hits | Kallikrein-7 (Homo sapiens), P49862 | purified proKLK7, EDANS-DABCYL substrate fluorescence; 100% is mature enzyme control, 0% vehicle;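 active = activation above the mean of all tested compounds plus 3 SD, computed per campaign excluding outliers beyond control limits, cut at about 13% in these data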
Target sequence (P49862 whole entry, looked up): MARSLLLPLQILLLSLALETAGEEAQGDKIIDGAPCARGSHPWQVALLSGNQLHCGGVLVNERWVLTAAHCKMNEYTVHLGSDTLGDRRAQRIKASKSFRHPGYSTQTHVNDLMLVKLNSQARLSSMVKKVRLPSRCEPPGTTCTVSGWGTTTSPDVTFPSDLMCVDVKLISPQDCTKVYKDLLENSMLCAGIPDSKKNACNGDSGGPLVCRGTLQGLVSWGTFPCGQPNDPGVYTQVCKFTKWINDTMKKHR
ADAM17 inh: ADAM17 inhibitors, primary screen, biochemical, QFRET; inhibition, % at 6.95 µM; Disintegrin and metalloproteinase domain-containing protein 17 (Homo sapiens), P78536; recombinant ADAM17, EDANS/DABCYL FRET peptide cleavage; 370,000 compounds, 0.83% hits;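 active = inhibition above the mean of compounds lying between control limits plus 3 SD, set per campaign, cut at about 8.5% in these data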
ADAM10 inh: human ADAM10 inhibitors, primary screen, biochemical, QFRET, HTS; Disintegrin and metalloproteinase domain-containing protein 10 (Homo sapiens), O14672; recombinant ADAM10, EDANS/DABCYL FRET peptide cleavage, 3 h; inhibition, % at 7 µM; 370,000 compounds, 0.62% hits;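 active = inhibition above a per-campaign cutoff equal to the mean of compounds falling between control-based bounds plus 3 SD, cut at about 20% in these data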
KLK7 act conf: proKLK7 zymogen activators, confirmation, biochemical, fluorescence intensity, triplicate. shares compounds with proKLK7 act. purified proKLK7, EDANS-DABCYL substrate fluorescence; scaled: vehicle 0, mature enzyme 100. activation, % at 7 µM. 3,200 compounds, 68% hits. AID 686949, 2013;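 active = activation, as change over the incubation, above the mean of all tested compounds plus 3 SD, cut at about 13% in these data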
EDANS interfere: EDANS-DABCYL substrate optical interference, artefact control for kallikrein-7 zymogen activator project, biochemical, fluorescence intensity, high throughput; shares compounds with proKLK7 act; no enzyme, 4 h; solvent 0%, active enzyme control 100%; activation, % at 7 µM; 3,200 compounds, 80% hits; AID 686952, 2013;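 active = activation above the all-compound mean plus 3 SD, ignoring values outside control-based bounds, cut at about 4.8% in these data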;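 also: value is the 4 h activation minus the activation read at time zero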
EDANS interf: counter-screen for kallikrein-7 activators: EDANS-DABCYL interference, dose response; 250 compounds, 20% hits; EDANS-DABCYL peptide fluorescence interference, no enzyme; EC50, µM; shares compounds with proKLK7 act;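 active = compounds that raise the fluorescence signal in this interference counterscreen, with EC50 at or below 10 µM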;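 also: intact quenched peptide substrate alone read at 355 nm excitation and 520 nm emission; signal is fluorescence gain from T0 to T4 after four hours at room temperature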
Large screens that a line does not name were inactive (follow-up assays come after a bar, where shown).

CCOc1nc(N=C(N)N)nc2c(C)cccc12	proKLK7 act 21 | KLK7 act conf inactive | EDANS interfere 17
NC(=O)NN=C1CCN2CCCc3cccc1c32	proKLK7 act 30 | KLK7 act conf 51 | EDANS interfere 55
Cc1c(CCC(=O)NCCCN2CCCC2=O)c(=O)oc2cc(O)ccc12	proKLK7 act 72.9 | KLK7 act conf 64.8 | EDANS interfere 83.7
COc1ccc(-c2cc3ccc(OC(C)C(=O)O)cc3oc2=O)cc1 (centres undefined)	proKLK7 act 70 | KLK7 act conf 70 | EDANS interfere 68
O=C(Nc1ncc2c(n1)-c1ccccc1OC2)c1ccc(F)cc1	proKLK7 act 32 | KLK7 act conf 15 | EDANS interfere 12 | EDANS interf inactive
COc1ccc(CN(C)CC(O)COC(c2ccc(OC)cc2)c2ccc(OC)cc2)cc1 (centres undefined)	none
COc1cc2c(cc1OC)C(C)=NC1(CCCCC1)C2	proKLK7 act 101 | KLK7 act conf 61 | EDANS interfere 66
CCC(=O)N1CCc2cc(-c3csc(NC(=O)c4ccco4)n3)ccc21	proKLK7 act 98 | KLK7 act conf 22 | EDANS interfere 16 | EDANS interf inactive
COc1ccc(OC(=O)c2cccc([N+](=O)[O-])c2)c(C(=O)/C=C/c2cccs2)c1	proKLK7 act 24.9 | KLK7 act conf 20.3 | EDANS interfere 14.9 | EDANS interf inactive
O=C1Nc2ccccc2Oc2cc([N+](=O)[O-])cc(Oc3ccccc3)c21	none
CS(=O)(=O)Nc1ccc(C2=NN(C(=O)CCCC(=O)O)C(c3cccs3)C2)cc1 (centres undefined)	proKLK7 act 26 | KLK7 act conf 48 | EDANS interfere 74
Cc1cc(C(F)(F)F)c2c(C)nn(-c3ccccc3)c2n1	none
COc1ccc(COc2cc(-c3cccc(OC)c3)nc3ccc(N)cc23)cc1	proKLK7 act 58.8 | KLK7 act conf inactive | EDANS interfere inactive
NS(=O)(=O)c1ccc(-c2ccc(/C=N/Nc3ccc(C(=O)O)cc3)o2)cc1	none
O=C(NC(NC(=S)Nc1cccc(C(=O)O)c1)C(Cl)(Cl)Cl)OCc1ccccc1 (centres undefined)	none
O=C(O)c1cn(-c2ccc(F)cc2)c2cc(N3CCNCC3)c(F)cc2c1=O	proKLK7 act 15 | KLK7 act conf inactive | EDANS interfere inactive
CC(C)CNC(=O)C1(C)CCCCCN1C(=O)c1cc(C#N)cs1 (centres undefined)	none (no result: Pemphigus Ab inh)
Cc1oc2c(C)c3oc(=O)c(CCC(=O)NCCCCCC(=O)O)c(C)c3cc2c1C	proKLK7 act 20.6 | KLK7 act conf 13.9 | EDANS interfere 9.3 | EDANS interf inactive
Cc1cc(N2C(=O)C(O)=C(C(=O)c3ccc(C)o3)C2c2cccc(Cl)c2)no1 (centres undefined)	none
COc1ccc(-c2cc3ccc(OCC(=O)NCC4CCC(C(=O)O)CC4)cc3oc2=O)cc1 (centres undefined)	proKLK7 act 64 | KLK7 act conf 54 | EDANS interfere 74
Cc1c(CCC(=O)NCCCN2CCCC2=O)c(=O)oc2c(C)c(O)ccc12	proKLK7 act 79.0 (no result: Pemphigus Ab inh) | KLK7 act conf 62.5 | EDANS interfere 77.4
Nc1nc2ncccc2cc1C(=O)c1c[nH]c2ccccc12	none (no result: Pemphigus Ab inh, MPTP inh)
Cc1ccccc1Nc1nc(N)nc(CSc2ccc(F)cc2)n1	none
C[C@H](O)[C@@H]1C(=O)N2CCc3c([nH]c4ccccc34)[C@@H]2C[C@@H]1N(C)C(=O)OCc1ccccc1	none (no result: Pemphigus Ab inh, MPTP inh)
COc1cc2cc(Oc3ccc4ccc(=O)oc4c3)c(=O)oc2cc1O	proKLK7 act 37 | KLK7 act conf 36 | EDANS interfere 40
COc1cc2c(cc1OC)CN(C(=O)CSc1n[nH]c(N)n1)CC2	proKLK7 act 18 | KLK7 act conf inactive | EDANS interfere inactive
Fc1ccc(Cn2cnc3ccccc32)cc1	none
Cc1cc(N2CCN(C(c3ccccc3)c3ccccc3)CC2)n2ncnc2n1	none
O=C1C(C2=NC(c3ccccn3)C3C(=O)N(c4ccccc4)C(=O)C23)=C(O)c2ccccc21 (centres undefined)	proKLK7 act 24.5 | KLK7 act conf inactive | EDANS interfere inactive
O=c1[nH]c2ccc(Cl)cc2c(-c2ccccc2)c1N1CCN(CCO)CC1	proKLK7 act 29 (no result: Pemphigus Ab inh) | KLK7 act conf inactive | EDANS interfere inactive
Nc1nc(N)c2nc(-c3ccccc3)c(N)nc2n1	proKLK7 act 60 | KLK7 act conf 67 | EDANS interfere 74
O=C(COc1ccc2oc(-c3ccco3)cc(=O)c2c1)N1CCCCC1	proKLK7 act 60.7 | KLK7 act conf 59.5 | EDANS interfere 59.5
Cc1sc(NC(=O)c2cccs2)nc1-c1ccccc1	none
CCOC(=O)C1=CCN(S(C)(=O)=O)C1c1ccc(Cl)cc1 (centres undefined)	none (no result: Pemphigus Ab inh, MPTP inh)
COc1ccccc1C(=O)NNC1=C(C(=O)C(F)(F)F)CCC1	none
CC(C)(C)c1ccc(C(=O)NCC(=O)NCc2ccccn2)cc1	none
CCN(CC)CCNC(=O)c1ccc(NCN2C(=O)NC(c3ccccc3)(c3ccccc3)C2=O)cc1	none (no result: Pemphigus Ab inh, MPTP inh)
CC(=O)c1c[nH]c(C(=O)NCC2CCCO2)c1 (centres undefined)	proKLK7 act 40 | KLK7 act conf inactive | EDANS interfere inactive
O=C(CSc1nccc(=O)[nH]1)NC1CCCCCC1	proKLK7 act 61 | KLK7 act conf inactive | EDANS interfere inactive
O=C1Nc2ccc(S(=O)(=O)N3CCOCC3)c3cccc1c23	proKLK7 act 35 | KLK7 act conf 58 | EDANS interfere 57
CCCOc1ccc(-c2c(C(=O)N/N=C/c3ccc(OC)cc3)nnn2-c2nonc2N)cc1	proKLK7 act 57 (no result: Pemphigus Ab inh) | KLK7 act conf inactive | EDANS interfere inactive
COCc1cc(N2CCN(C(=O)OC(C)(C)C)C[C@H]2C)ccc1N1CCS(=O)(=O)CC1	none (no result: Pemphigus Ab inh, MPTP inh)
C[C@@H]1ON(C)[C@H]2C[C@H]3c4[nH]c5ccccc5c4CCN3C(=O)[C@@H]12	proKLK7 act 14.7 | KLK7 act conf inactive | EDANS interfere inactive
NC(=O)[C@@H]1CCNc2c(I)cc([N+](=O)[O-])cc2C(=O)N[C@@H](CCC(=O)O)C(=O)N[C@@H](CO)C(=O)N1	none (no result: rCAG binder, proKLK7 act, ADAM17 inh, ADAM10 inh)
CCCOc1ccc(-c2c(C(=O)N/N=C/c3ccc(OCC)cc3)nnn2-c2nonc2N)cc1	none
